The source of these data is PubChem BioAssay AID1851 (National Center for Advancing Translational Sciences (NCATS), 2009).

Values joined by “and” are separate entries in the source; they are usually repeats but may differ in a detail not shown here. Equal entries are not always repeated. The whole screen tested about 16,000 compounds, of which about 5,800 (36%) were called active. Inconclusive results (about 23%) are left out. The list shows a part of the results. Unmarked numbers belong to inactive results. Calls follow the shape of the dose curve; as a rule, active = well fitted curve in the direction sought with a large enough effect; inconclusive = small, poorly fitted or top-dose-only effect, or effect the other way; inactive = no such curve, though single readings can be large or run the other way.
% is scaled to controls: 0 for no effect and ±100 for the full control effect.

Chain of Cytochrome P450 2C19 (Homo sapiens) (P33261 whole entry, looked up): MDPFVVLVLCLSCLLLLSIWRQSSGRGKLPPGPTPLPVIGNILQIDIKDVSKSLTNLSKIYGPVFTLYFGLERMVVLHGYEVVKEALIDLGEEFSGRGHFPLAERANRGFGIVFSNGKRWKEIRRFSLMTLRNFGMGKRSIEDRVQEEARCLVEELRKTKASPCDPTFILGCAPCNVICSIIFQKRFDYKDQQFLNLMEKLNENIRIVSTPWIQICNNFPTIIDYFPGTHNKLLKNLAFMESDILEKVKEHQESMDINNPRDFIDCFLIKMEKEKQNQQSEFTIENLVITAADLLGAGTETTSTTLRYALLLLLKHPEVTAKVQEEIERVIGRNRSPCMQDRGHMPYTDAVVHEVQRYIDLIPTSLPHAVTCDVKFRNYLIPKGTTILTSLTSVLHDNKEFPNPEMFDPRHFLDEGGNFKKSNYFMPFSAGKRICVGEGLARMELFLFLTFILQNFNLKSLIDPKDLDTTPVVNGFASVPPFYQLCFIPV

The assay deals with Cytochrome P450 2C19 (Homo sapiens) (UniProt P33261). The assay can be described thus: Cytochrome panel assay with activity outcomes. Conditions: recombinant CYP, pro-luciferin dealkylation, luminescence, p450-cyp2c19; series mostly up to 57.1 µM; activity, negative = inhibition: at the top concentration. The method, then:
The P450 gene superfamily is involved in the metabolism and clearance of xenobiotics. This assay used various human CYP P450 isozymes to measure the dealkylation of various pro-luciferin substrates to luciferin. The luciferin is then measured by luminescence after the addition of a luciferase detection reagent. Pro-luciferin substrate concentration in the assay was equal to its KM for its CYP P450 isozyme. Inhibitors and some substrates limit the production of luciferin, and decrease measured luminescence.
NCGC Assay Protocol Summary:
1, Reagent, 2 uL, Isozyme and Pro-Luciferin
2, Library compounds, 23 nl, 40 uM to 0.24 nM dilution series
3, Controls, 23 nl, Isozyme specific inhibitor
4, Reagent, 2 uL, NADPH regeneration solution
5, Incubation time, 60 min, Isozyme specific temperature
6, Reagent, 4ul, Detection reagent
7, Incubation time, 20 min, Isozyme specific temperature
8, Detection, 1 sec, ViewLux luminescent read
The luciferase-based P450-GloTM Screening Systems were obtained from Promega (Madison, WI) for CYP 1A2 (V9770), CYP 2C9 (V9790), CYP2 C19 (V9880), CYP 2D6 (V9890), and CYP 3A4 Luciferin-PPXE (V9910) and were adapted for 1,536-well microplates and an automated protocol. The control compounds furafylline for 1A2 (F124), sulfaphenazole for CYP 2C9 (S0758), ketoconazole for CYP 2C19 (K1003), quinidine for 2D6 (Q3625), and ketoconazole for 3A4 (K1003) were purchased from Sigma Aldrich (St. Louis, MO). Recombinant P450 enzymes were obtained from baculovirus constructs expressed in insect cells (BD/Gentest).
Medium-binding white solid Kalypsys plates used. Mixtures kept on ice. 1A2: 10 nM 1A2, 100 uM Luc-ME, 100 mM KPO4; 2C9: 10 nM 2C9, 100 uM Luc-H, 25 mM KPO4; 2C19: 5 nM 2C19, 10 uM Luc-H EGE, 50 mM KPO4; 2D6: 5 nM 2D6, 30 uM Luc-ME EGE, 100 mM KPO4; 3A4: 10 nM, 25 uM Luc-PPXE. All amounts are reflected in their final concentration, working concentration is 2x.
NADPH regeneration solution: 1.3 mM NADP+, 3.3 mM glucose-6-phosphate, 3.3 mM MgCl2, 0.4 U/mL glucose-6-phosphate dehydrogenase for all isozymes, 200 mM KPO4 for 3A4. Mixture prepared at RT but kept on ice during automated run.
RT incubation in auxilliary plate hotel for 1A2, 2D6, and 3A4; 37C for 2C9 and 2C19.
Keywords: P450, CYP1A2, CYP2C19, CYP2C9, CYP2D6, CYP3A4, Luciferase, MLSMR, MLSCN, NIH Roadmap, qHTS, NCGC
For orientation: AC50 means the concentration giving half of the maximal activity seen. For `CCCCCCCCCCCCCCCCCC(=O)NC[C@@H](COP(=O)([O-])OCC[N+](C)(C)C)OCC`, the AC50 was 25.1 µM (active). The same measure, in the same setting: for `COc1ccc(N2C(=O)c3ccccc3NC2c2ccc(OC)c(CSc3ccccn3)c2)cc1` (stereo not drawn) the value was 0.891 µM (active). Regarding `CCC(=O)N[C@@H]1CCc2cccc(OC)c2C1`, the “activity, negative = inhibition” value was -5.91%.

For `O=C(c1ccc(S(=O)(=O)N2CCCCCC2)cc1)N1CCC(CN2C(=O)c3cccc4cccc(c34)C2=O)CC1`, the “activity, negative = inhibition” value was -9.18%. The same measure, in the same setting: with `NC(N)=N/N=C\c1ccc(C2CCNCC2)cc1` the figure was 23.7% [at 11.4 µM]; with `CC(=O)N1CCC2(CCN(Cc3nccs3)CC2)CC1`, -44.8%. As to `O=C1CCCN1CC(CN1CCOCC1)Sc1nnnn1-c1ccccc1` (stereo not drawn), the AC50 is 14.1 µM (active). For the compound `CC(=O)OC[C@@H]1O[C@H](C/C=N\O[C@@H](C)c2cc(-c3c(C)cc(C)cc3C)no2)C=C[C@@H]1OC(C)=O`, the activity, negative = inhibition is -35.1% [at 11.4 µM].

For `COc1cccc([C@@H]2Oc3ccc(OC)cc3C(=O)[C@H]2O)c1`, the AC50 was 1 µM (active). Take `Cc1nc2ncnn2c(C)c1CCC(=O)N1CCN(C(=O)c2ccco2)CC1`: the “activity, negative = inhibition” value was -5.78%. For `O=C(Cc1ccccc1)N/N=C/c1cc(Br)c(Br)o1`, the AC50 was 8.91 µM (active). Turning to `C/C(=N\NC(=O)c1ccc(Cl)cc1)c1cccc(NC(=O)C(C)C)c1`, the AC50 was 17.8 µM (active).

With `O=c1c(-c2nc3ccccc3s2)cccn1Cc1ccccc1`, the half-maximal activity concentration (AC50) was 2 µM (active). With `Cc1ccc(N2C(=O)CC(c3ccsc3)C3=C2CC(C)(C)CC3=O)cc1` (stereo not drawn), the AC50 is 2.51 µM (active). As for `Nc1nc(-c2cccnc2)cc(-c2cc(-c3cccnc3)nc(N)n2)n1`, the “activity, negative = inhibition” value was -16.6% [at 11.4 µM].

Turning to `S=C(NCc1ccccn1)Nc1cccc(Cl)c1`, the AC50 is 3.55 µM (active). As for `Nc1nc2c(nc(Br)n2[C@@H]2O[C@H]3COP(=O)(O)O[C@@H]3[C@H]2O)c(=O)[nH]1`, the AC50 entry is “inactive”. On the same count and under the same terms, for `CC(C)CCn1nnnc1C(c1ccc(F)cc1)N1CCN(C(=O)c2ccco2)CC1` (stereo not drawn) the value was 4.47 µM (active). For the compound `c1ccc(-n2cnc3cc(NCc4cccs4)ccc32)cc1`, the concentration at half-maximal activity (AC50) is 2.82 µM (active).

Regarding `Cc1ccccc1Cn1c(Cc2ccccc2)nc2ccccc21`, the AC50 is 2 µM (active).

Take `CN(C)C(=O)c1ccc(-c2ccc3ncnc(N4CCNCC4)c3c2)cc1`: the “activity, negative = inhibition” value is -11.3%. Consider `NCCSC[C@H](N)C(=O)O`, for which the “activity, negative = inhibition” value is -6.06% [at 11.4 µM]. On the same count and under the same terms, for `CCCCC/C=C\C[C@H](O)/C=C\c1cccc(C[C@H](O)CCCCO)n1` the value was -29.6%.

Turning to `Cc1c(NC(=O)C2CCN(S(=O)(=O)c3ccc(Cl)cc3)CC2)c(=O)n(-c2ccccc2)n1C`, the “activity, negative = inhibition” value is -16.8%. With `COC(=O)c1ccc(NC(=O)c2ccccc2)o1`, the “activity, negative = inhibition” value was -23.3%. Same read-out and setting: with `Cn1c(=O)c(-c2cc(F)cc(F)c2)nc2cncnc21` the figure was -31.9%.

Consider `COc1ccc(-c2c(C)oc3c(CN4CCN(CCO)CC4)c(O)ccc3c2=O)cc1OC`, for which the “activity, negative = inhibition” value was -21.7%. On to `CC(C)C(=O)Cc1ccc2ccccc2n1`, for which the “activity, negative = inhibition” value was 6.88% [at 11.4 µM]. On the same count and under the same terms, with `COC(=O)C/C=C\[C@@H](C)[C@@H](/C=N\O[C@@H](C)c1cn([C@H](CO)Cc2ccccc2)nn1)OC` the figure was -27.6% [at 11.4 µM] and -8.78% [at 11.4 µM]. For the compound `CC(C)Oc1cccc(-n2c(CCc3c[nH]c4ccc(Br)cc34)nc3ccccc3c2=O)c1`, the “activity, negative = inhibition” value is 9.45%. As for `Cc1nc2c(OCc3ccccc3)cccn2c1CC#N`, the “activity, negative = inhibition” value was -11.3%. With `NC(N)=NC(N)=Nc1ccc(S(=O)(=O)O)cc1`, the activity, negative = inhibition is 10.1% [at 11.4 µM].

As to `Nc1nnc(SCCOc2cccc(Br)c2)s1`, the AC50 was 3.98 µM (active). The same measure, in the same setting: for `Cc1ccc([N+](=O)[O-])cc1NC(=S)NC(=O)C(C)(C)C` the value was 2 µM (active).

Turning to `Cc1ccccc1NS(=O)(=O)c1ccc2[nH]cc(C(=O)N(C)Cc3ccco3)c(=O)c2c1`, the AC50 is 25.1 µM (active). On to `CCCCCn1c(=O)c(C(=O)c2ccccc2)nc2ccccc21`, for which the AC50 was 2 µM (active). `CCOC(=O)NCc1ccc2c(c1)cc(C)n2C`: the AC50 was 15.8 µM (active). Take `CCOc1cc2[nH]c(=O)n(CCC(=O)NCc3ccc(OC)cc3)c(=O)c2cc1OCC`: the “activity, negative = inhibition” value is -16.3%. In the case of `Cc1cc(C)c(S(C)(=O)=O)c(Oc2ccc(C(C)(C)C)cc2)n1`, the AC50 was 7.94 µM (active). On the same count and under the same terms, for `O=S(=O)(N/N=C/c1ccc2c(c1)OCCO2)c1ccc(Cl)cc1` the value was 2.82 µM (active).

With `CCN(CC)c1ccc2c(Cl)cc(=O)oc2c1`, the AC50 was 11.2 µM (active). On to `CC(=O)N1CCC[C@@]2(CCN(c3ncccn3)C2)C1`, for which the “activity, negative = inhibition” value is -0.379%.

As for `Oc1ccc([C@@H]2CNCc3sccc32)cc1O`, the “activity, negative = inhibition” value was 10.2%. Regarding `COc1ccc(Oc2c(Cl)cnn(-c3ccccc3)c2=O)cc1`, the AC50 is 2.24 µM (active).

As to `Oc1ccccc1-c1cc(-c2ccccc2)no1`, the concentration at half-maximal activity (AC50) is 7.94 µM (active).

In the case of `CCC(C(=O)Nc1cccc(C(F)(F)F)c1)c1ccccc1` (stereo not drawn), the “activity, negative = inhibition” value is -24.6%. With `Cn1nc(C(F)(F)F)c(C(=O)Nc2ccc(F)cc2F)c1Sc1cccc(C(F)(F)F)c1`, the AC50 is 0.501 µM (active). Turning to `COCCNC(=O)C1CC(c2cccc(OC)c2)=NO1` (stereo not drawn), the “activity, negative = inhibition” value was -24.6%.
